# Active and inactive are the calls of the source. How the source made its calls: active means hit-call score of the fitted dose curve at least 0.9, where 1 is the maximum; inactive means score below 0.9.
# Read-out: Paternally Expressed 10 (PEG10), PEG10 (gene 23089)
# Test: LTEA_HepaRG_PEG10: Life Technologies and Expression Analysis (LTEA) Assay for Paternally Expressed 10 (PEG10) using HepaRG (AID 2283520);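 on AC50: PEG10 transcript by qRT-PCR normalised to ACTB GAPDH and POLR2A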
# Settings: mRNA level, 48 h; actives raise or lower the signal
# Method: LTEA_HepaRG is a cell based, multiplexed-readout assay that uses HepaRG, a human liver cell line, with measurements taken at 48 hours after chemical dosing on a 96-well plate.LTEA_HepaRG_PEG10 is one of 102 assay component(s) measured in the LTEA HepaRG cell culture assay. It is a marker of Cell proliferation, survival, death.Data from the assay component LTEA_HepaRG_PEG10 was analyzed into 1 endpoint. This assay endpoint, LTEA_HepaRG_PEG10, was analyzed with bidirectional fitting relative to DMSO as the negative control and baseline of activity. Using a type of inducible reporter, measures of mRNA induction for gain or loss-of-signal activity can be used to understand regulation of transcription factor activity. To generalize the intended target to other relatable targets, this assay endpoint is annotated to the dna binding intended target family, where the subfamily is xenobiotic metabolism.
# A total of 1060 chemcials from the ToxCast library were tested in eight-point concentration-response experiments. Cell culture and cytotoxicity assays were conducted at Thermo Fisher Scientific's Custom Services facility (Madison, WI). A single lot of human HepaRG cells (Thermo Fisher Scientific, Frederick, MD) was used for the cell culture experiments. 96-well format collagen type I coated plates of human HepaRG cells were prepared using established methods. Briefly, cryopreserved HepaRG cells were thawed, plated at a density of approximately 100,000 cells/well in HepaRG Thaw, Plate, and General Purpose media (HPRG770, Thermo Fisher Scientific), and incubated for 48 hours. 0.5% DMSO was selected as vehicle control to balance the requisite need of DMSO in HepaRG cultures to maintain differentiation (for example, baseline metabolism, proportions of hepatocytes vs. cholangiocytes), while enabling further hepatic receptor pathway activation (for example, PXR and CAR) in response to chemical exposure. 48 hours after plating, the culture medium was replaced with HepaRG Serum-Free Incudtion Media. Cells were exposed to each test chemical in duplicate and maintained in CO2 incubators for another 48 hours. Chemical plates were thawed to room temperature and 200x concentrations of treatment groups were prepared. 8-point conentration-reponse curves were made with the highest exposure at 100 uM, followed by half-log dilutions, all in 0.5% DMSO. Each test plate contained variouse controls, induction positive controls (1mM phenobarbital), cytotoxicity positive controls ([…] aflatoxin B1), vehicle controls (0.5% DMSO), and total lysis controls (0.5% DMSO). Cell morphology images were taken using an Essen IncuCyte FLR automated microscope, with six 96-well plates imaged in about 24 minutes. Images were captured and exported and JPEG files. Spent culture media was transfered to black-well plates for the LDH assay, and remaining media was sorted at -80 C for later use. Cells were treated with RLT buffer and frozen until shipped for gene expression analysis. Total RNA was isolated from the cell suspension in 75 uL of Buffer RLT (Qiagen, Germantown, MD 20874) by Quintiles/Expression Analysis (Durham, NC) using a custom isolation procedure. Total RNA from each plate well was transferred to a preamplification plate. Fluidigm's 96.96 Dynamic ArrayTM (Fluidigm, Amsterdam, the Netherlands) technology was used for gene expression analyses by quantitative reverse transcription polymerase chain reaction (qRT-PCR, performed by Quintiles/Expression Analysis, Durham, NC)89. Standard TaqManTM Assays (Applied Biosystems/ThermoFisher Scientific, Foster City, CA) were used to assess the expression of 93 genes selected based on their selectivity and sensitivity to important hepatic receptors known to be modulated by environmental chemicals; importance in human hepatocyte functionality; and hepatotoxicity. […]
SMILES,AC50,outcome
Cc1[nH]nc2c1N=C(c1ccccc1Cl)c1cc([N+](=O)[O-])ccc1N2,3.67 µM (active),
O=C(c1ccccc1)c1ccccc1,,inactive
N=C(N)c1ccc(OCCCCCOc2ccc(C(=N)N)cc2)cc1,26.6 µM (active),
CCCCc1oc2ccccc2c1C(=O)c1cc(I)c(OCCN(CC)CC)c(I)c1,22.6 µM (active),
O=C(CCCN1CCC(O)(c2ccc(Cl)cc2)CC1)c1ccc(F)cc1,,inactive
CCCCC(CC)C(=O)O (stereo unspecified),,inactive
CCCCCCCCCCCCOS(=O)(=O)O,,inactive
CN(Cc1cnc2nc(N)nc(N)c2n1)c1ccc(C(=O)N[C@@H](CCC(=O)O)C(=O)O)cc1,,inactive
CCCCC=O,,inactive
CC(=O)Nc1ccc(O)cc1,,inactive
OCC(CO)(CBr)CBr,,inactive
CN(C)CCOC(c1ccccc1)c1ccccc1,,inactive
CCC(C)c1ccccc1O (stereo unspecified),,inactive
CS(=O)(=O)c1ccc([C@@H](CC2CCCC2)C(=O)Nc2cnccn2)cc1Cl,,inactive
O=C1NS(=O)(=O)c2ccccc21,,inactive
CCCCCCCCCCCCCCC,,inactive
